Results taken from PubChem BioAssay (NCATS).
Results filed as inconclusive are left out. Active and inactive are the calls of the source. The call rests on the fitted dose curve; in most records, active means well fitted inhibition curve with a large enough effect; inconclusive means small, poorly fitted or top-dose-only effect; inactive means flat fitted curve, though single readings scatter.

Key:
Test in all cases: qHTS profiling for inhibitors of Plasmodium falciparum proliferation (AID 504749); further: nearly all actives have a fitted effect of over 60% in size
CP256 = settings: P. falciparum in erythrocytes, SYBR Green DNA, 72 h; series mostly up to 28.7 µM
Outline: (§1)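 In a 72 h erythrocytic culture (37 C, humidified, 5% CO2) at 2.5% hematocrit and 0.3% starting parasitemia, compounds were tested; SYBR Green I in detergent lysis buffer stained parasite DNA overnight.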

CP260 = settings: P. falciparum in erythrocytes, SYBR Green DNA, 72 h; series mostly up to 28.7 µM
Outline: as §1

CP265 = settings: P. falciparum in erythrocytes, SYBR Green DNA, 72 h; series mostly up to 12.8 µM
Outline: as §1

CP266 = settings: P. falciparum in erythrocytes, SYBR Green DNA, 72 h; series mostly up to 12.8 µM
Outline: as §1

CP268 = settings: P. falciparum in erythrocytes, SYBR Green DNA, 72 h; series mostly up to 28.7 µM
Outline: as §1

CP269 = settings: P. falciparum in erythrocytes, SYBR Green DNA, 72 h; series mostly up to 28.7 µM
Outline: as §1

CP286 = settings: P. falciparum in erythrocytes, SYBR Green DNA, 72 h; series mostly up to 28.7 µM
Outline: as §1

CP291 = settings: P. falciparum in erythrocytes, SYBR Green DNA, 72 h; series mostly up to 28.7 µM
Outline: as §1

CP297 = settings: P. falciparum in erythrocytes, SYBR Green DNA, 72 h; series mostly up to 28.7 µM
Outline: as §1

CP305 = settings: P. falciparum in erythrocytes, SYBR Green DNA, 72 h; series mostly up to 28.7 µM
Outline: as §1

CP315 = settings: P. falciparum in erythrocytes, SYBR Green DNA, 72 h; series mostly up to 28.7 µM
Outline: as §1

CP325 = settings: P. falciparum in erythrocytes, SYBR Green DNA, 72 h; series mostly up to 28.7 µM
Outline: as §1

CP329 = settings: P. falciparum in erythrocytes, SYBR Green DNA, 72 h; series mostly up to 28.7 µM
Outline: as §1

DFO2036 = settings: P. falciparum in erythrocytes, SYBR Green DNA, 72 h; series mostly up to 28.7 µM
Outline: as §1

DIV14 = settings: P. falciparum in erythrocytes, SYBR Green DNA, 72 h; series mostly up to 28.7 µM
Outline: as §1

DIV17 = settings: P. falciparum in erythrocytes, SYBR Green DNA, 72 h; series mostly up to 28.7 µM
Outline: as §1

DIV30 = settings: P. falciparum in erythrocytes, SYBR Green DNA, 72 h; series mostly up to 28.7 µM
Outline: as §1

Dd2 = settings: P. falciparum in erythrocytes, SYBR Green DNA, 72 h; series mostly up to 28.7 µM
Outline: as §1

ECU = settings: P. falciparum in erythrocytes, SYBR Green DNA, 72 h; series mostly up to 28.7 µM
Outline: as §1

FAB9 = settings: P. falciparum in erythrocytes, SYBR Green DNA, 72 h; series mostly up to 28.7 µM
Outline: as §1

GB4 = settings: P. falciparum in erythrocytes, SYBR Green DNA, 72 h; series mostly up to 28.7 µM
Outline: as §1

HB3 = settings: P. falciparum in erythrocytes, SYBR Green DNA, 72 h; series mostly up to 28.7 µM
Outline: as §1

ICS = settings: P. falciparum in erythrocytes, SYBR Green DNA, 72 h; series mostly up to 28.7 µM
Outline: as §1

N140 = settings: P. falciparum in erythrocytes, SYBR Green DNA, 72 h; series mostly up to 28.7 µM
Outline: as §1

P93_24 = settings: P. falciparum in erythrocytes, SYBR Green DNA, 72 h; series mostly up to 28.7 µM
Outline: as §1

P94_40 = settings: P. falciparum in erythrocytes, SYBR Green DNA, 72 h; series mostly up to 28.7 µM
Outline: as §1

PAD = settings: P. falciparum in erythrocytes, SYBR Green DNA, 72 h; series mostly up to 28.7 µM
Outline: as §1

PC15 = settings: P. falciparum in erythrocytes, SYBR Green DNA, 72 h; series mostly up to 28.7 µM
Outline: as §1

PC26 = settings: P. falciparum in erythrocytes, SYBR Green DNA, 72 h; series mostly up to 28.7 µM
Outline: as §1

PC49 = settings: P. falciparum in erythrocytes, SYBR Green DNA, 72 h; series mostly up to 28.7 µM
Outline: as §1

SC27B = settings: P. falciparum in erythrocytes, SYBR Green DNA, 72 h; series mostly up to 28.7 µM
Outline: as §1

TAB109 = settings: P. falciparum in erythrocytes, SYBR Green DNA, 72 h; series mostly up to 12.8 µM
Outline: as §1

TAB113 = settings: P. falciparum in erythrocytes, SYBR Green DNA, 72 h; series mostly up to 28.7 µM
Outline: as §1

TAB165 = settings: P. falciparum in erythrocytes, SYBR Green DNA, 72 h; series mostly up to 28.7 µM
Outline: as §1

W2 = settings: P. falciparum in erythrocytes, SYBR Green DNA, 72 h; series mostly up to 12.8 µM
Outline: as §1

Measured: Potency
Potency means the concentration at half of the fitted maximal effect.

CO[C@@H](COC(N)=O)C1=C(N2CC2)C(=O)C(C)=C(N2CC2)C1=O
active: CP256 1410 nM | CP260 1000 nM | CP265 708 nM | CP266 3790 nM | CP268 3010 nM | CP269 953 nM | CP286 1120 nM | CP291 1350 nM | CP297 1690 nM | CP305 1900 nM | CP315 3380 nM | CP325 3010 nM | CP329 1510 nM | DFO2036 794 nM | DIV14 1510 nM | DIV17 1900 nM | DIV30 3010 nM | Dd2 891 nM | ECU 2000 nM | FAB9 7940 nM | GB4 1510 nM | HB3 2000 nM | ICS 1000 nM | N140 1260 nM | P93_24 1120 nM | P94_40 1120 nM | PAD 1260 nM | PC15 2820 nM | PC26 1900 nM | SC27B 1260 nM | TAB109 1120 nM | TAB113 1260 nM | TAB165 708 nM | W2 301 nM
inactive: PC49
